Source: PubChem BioAssay (Tox21)
Records with an inconclusive call do not appear. Calls of active or inactive are those of the source. Unless noted, the call rests on the fitted dose curve.

Key:
[1] = Nuclear factor erythroid 2-related factor 2/antioxidant responsive element (Nrf2/ARE) small molecule agonists: qHTS cell viability counter screen in human keratinocytes (AID 1919968; active means well fitted curve in the direction sought with a large enough effect in the repeat runs; an effect the other way counts as inactive or inconclusive; further: nearly all actives have a fitted effect of over 55% in size; further: potency means the concentration at half of the fitted maximal effect)
Summary of the method: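 Viability counter-screen: KeratinoSens reporter cells, DMSO-delivered compounds, 23 h at 37 C, CellTiter-Fluor fluorescence.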

[2] = Nuclear factor erythroid 2-related factor 2/antioxidant responsive element (Nrf2/ARE) small molecule agonists: luciferase reporter gene qHTS assay in human keratinocytes (AID 1919969); further: nearly all actives have a fitted effect of over 35% in size; further: potency means the concentration at half of the fitted maximal effect
[3] = molecular target: Gonadotropin-releasing hormone receptor (Homo sapiens) (UniProt P30968); experiment: Human gonadotropin-releasing hormone receptor (GnRHR) small molecule agonists, calcium flux assay in GnRHR-HEK293 cells (AID 1920063); further: nearly all actives have a fitted effect of over 35% in size; further: potency means the concentration at half of the fitted maximal effect
Summary of the method: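 Tox21-format agonist screen using human GnRHR-expressing HEK293 cells and a fluorescent calcium dye; kinetic 3-min fluorescence reading after compound addition, 15-point concentration series run in triplicate.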

[4] = molecular target: KiSS-1 receptor (Homo sapiens) (UniProt Q969F8); experiment: Human kisspeptin (KISS1R) small molecule agonists, calcium flux assay in KISS1R-HEK293 cells (AID 1920064; active means well fitted curve in the direction sought with a large enough effect in the repeat runs; an effect the other way counts as inactive or inconclusive)
Summary of the method: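 Intracellular calcium mobilization in KISS1R-HEK293 cells was recorded by fluorescence (Ex/Em 480/540) for 3 min following compound addition to cells pre-loaded 1 h with calcium dye.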

[5] = p53 small molecule agonists, cell-based qHTS assay with human liver microsomes (AID 1963577);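 further: p53 response element beta-lactamase reporter cells with liver microsomes plus NADPH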
Summary of the method: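 HLM-supplemented p53RE-bla reporter assay: 16 h compound exposure at 37 C, microsomes and NADPH each 0.5 mg/mL final, read by fluorescence intensity.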

[6] = p53 small molecule agonists, cell-based qHTS assay with rat liver microsomes (AID 1963578)
Summary of the method: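 Quantitative HTS of the Tox21 10K library: p53RE-bla cells, rat liver microsomes plus NADPH at 0.5 mg/mL final each, 16 h at 37 C, beta-lactamase fluorescence detection.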

[7] = p53 small molecule agonists, cell-based qHTS assay with human liver microsomes: qHTS cell viability counter screen (AID 1963579); further: nearly all actives have a fitted effect of over 45% in size; further: potency means the concentration at half of the fitted maximal effect
Summary of the method: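 Viability of p53RE-bla cells is measured as CellTiter-Glo luminescence following a 16 h, 37 C incubation with compound, liver microsomes from human donors and NADPH.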

[8] = p53 small molecule agonists, cell-based qHTS assay: qHTS cell viability counter screen (AID 1963581); further: nearly all actives have a fitted effect of over 45% in size; further: potency means the concentration at half of the fitted maximal effect
Summary of the method: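 Compounds are pinned onto HCT-116 p53RE-bla cells and left 16 h at 37 C. Following the reporter FRET read, ATP is quantified by CellTiter-Glo luminescence after 30 min at room temperature.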

[9] = p53 small molecule agonists, cell-based qHTS assay (AID 1963582; active means well fitted activation curve with a large enough effect in the signal ratio in the repeat runs, not every such curve was filed as active; the % refers to the signal ratio)
Summary of the method: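 Agonist activity was scored from beta-lactamase FRET fluorescence in p53RE-bla cells treated 16 h at 37 C with compounds in DMSO, substrate incubation being 2 h at room temperature.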

[10] = molecular target: 5-hydroxytryptamine receptor 2A (Homo sapiens) (UniProt P28223); experiment: 5-hydroxytryptamine receptor 2A (HTR2A) small molecule antagonists, cell-based qHTS assay (AID 1963586); further: nearly all actives have a fitted effect of over 45% in size
Summary of the method: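 Antagonist-mode intracellular calcium assay: DOI (4 nM) added after 5 min compound pre-incubation at room temperature to dye-loaded HTR2A-CHO cells. Fluorescence followed for 3 min, sampled every second.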

[11] = molecular target: 5-hydroxytryptamine receptor 2A (Homo sapiens) (UniProt P28223); experiment: 5-hydroxytryptamine receptor 2A (HTR2A) small molecule agonists, cell-based qHTS assay (AID 1963587); further: nearly all actives have a fitted effect of over 30% in size
Summary of the method: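 CHO cells stably expressing human HTR2A, plated 18 h, loaded with calcium dye 1 h at 37 C. Agonist mode: compounds added and intracellular calcium fluorescence recorded kinetically for 2 min at 1 sec intervals.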

[12] = molecular target: Muscarinic acetylcholine receptor M1 (Homo sapiens) (UniProt P11229); experiment: Cholinergic receptor muscarinic 1 (CHRM1) small molecule antagonists, cell-based qHTS assay (AID 1963588); further: nearly all actives have a fitted effect of over 40% in size
Summary of the method: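 CHRM1-CHO calcium-flux assay, antagonist mode. Cells were seeded 18 h, dye-loaded 1 h at 37 C and given compound for 5 min at RT, then acetylcholine was added at 50nM. FDSS fluorescence was read 3 min; 15 concentrations, three runs.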

[13] = molecular target: Muscarinic acetylcholine receptor M1 (Homo sapiens) (UniProt P11229); experiment: Cholinergic receptor muscarinic 1 (CHRM1) small molecule agonists, cell-based qHTS assay (AID 1963589); further: nearly all actives have a fitted effect of over 35% in size
Summary of the method: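 Stable CHRM1-CHO cells (human receptor) were incubated 18 h, dye-loaded for 1 h at 37 C and exposed to test compounds for agonist activity, with calcium-dependent fluorescence followed kinetically.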

[14] = cAMP Responsive Elements (CRE) small molecule agonists, cell-based qHTS assay (AID 1963590)
Summary of the method: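 FRET-based beta-lactamase readout (LiveBLAzer B/G, 2 h RT) quantified CRE activation in HEK 293T CRE-bla cells after 3 h treatment with DMSO-dissolved compounds.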

[15] = molecular target: Beta-2 adrenergic receptor (Homo sapiens) (UniProt P07550); experiment: Adrenergic beta2 receptor (ADRB2) small molecule antagonists, cell-based qHTS assay (AID 1963592); further: nearly all actives have a fitted effect of over 50% in size; further: potency means the concentration at half of the fitted maximal effect; on activity change, negative = inhibition: series mostly up to about 92 µM
Summary of the method: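 Cells (CHO, stable ADRB2 overexpression) incubated 18-20hr at 37C; compounds added from DMSO; agonist mix (1nM isoproterenol, 100uM IBMX, 25uM Ro-20-1724) added; 0.5hr RT; d2-cAMP and anti-cAMP-cryptate added; 1hr RT; 665/615 nm read.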

[16] = molecular target: D(2) dopamine receptor (Homo sapiens) (UniProt P14416); experiment: Dopamine D2 receptor (DRD2) small molecule agonists, cell-based qHTS assay (AID 1963594); further: nearly all actives have a fitted effect of over 35% in size
Summary of the method: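 HEK293 cells stably expressing human DRD2, pre-treated with PDE inhibitor Ro20-1724 (0.1 mM final) and compound 10 min at room temperature, then stimulated with NKH477 (200nM […]) for 30 min. cAMP read by HTRF (665/620 nm).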

[17] = molecular target: D(2) dopamine receptor (Homo sapiens) (UniProt P14416); experiment: Dopamine D2 receptor (DRD2) small molecule antagonists, cell-based qHTS assay (AID 1963595; active means well fitted inhibition curve with a large enough effect in the signal ratio in the repeat runs, with a control signal flat; the % refers to the signal ratio)
Summary of the method: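 Human DRD2 antagonist qHTS measuring cAMP by HTRF. The cells are exposed to compound for 10 min, then to NKH477 (200 nM) and quinpirole (12 nM) for 30 min at RT, with Ro20-1724 (0.1 mM) present throughout.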

[18] = p53 small molecule agonists, cell-based qHTS assay with rat liver microsomes: qHTS cell viability counter screen (AID 1963580); further: nearly all actives have a fitted effect of over 45% in size
Summary of the method: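 Viability is assessed in parallel with the p53 reporter read: HCT-116 p53RE-bla cells receive compounds plus rat microsomes and NADPH (0.5 mg/mL final apiece), incubate 16 h at 37 C, and then CellTiter-Glo luminescence is recorded.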

[19] = cAMP Responsive Elements (CRE) small molecule antagonists, cell-based qHTS assay (AID 1963591; active means well fitted inhibition curve with a large enough effect in the signal ratio in the repeat runs, not every such curve was filed as active; the % refers to the signal ratio)
Summary of the method: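 qHTS in CRE-bla HEK 293T cells: compound in DMSO, then 0.25 uM NKH477 (final), 3 h at 37 °C/5% CO2; beta-lactamase FRET read-out after 2 h substrate incubation.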

[20] = molecular target: Beta-2 adrenergic receptor (Homo sapiens) (UniProt P07550); experiment: Adrenergic beta2 receptor (ADRB2) small molecule agonists, cell-based qHTS assay (AID 1963593);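 further: CHO cells stably overexpressing human ADRB2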
Summary of the method: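 CHO cells stably over-expressing ADRB2 were plated overnight at 37C, then dosed with compounds plus a stimulation mix containing 100uM IBMX and 25uM Ro-20-1724 for 0.5hr at room temperature. cAMP was measured by HTRF competition, 1hr.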
On the % scale 0 is the no-effect control and ±100 the full control effect.

Sequence of Beta-2 adrenergic receptor (Homo sapiens) (P07550 whole entry, looked up): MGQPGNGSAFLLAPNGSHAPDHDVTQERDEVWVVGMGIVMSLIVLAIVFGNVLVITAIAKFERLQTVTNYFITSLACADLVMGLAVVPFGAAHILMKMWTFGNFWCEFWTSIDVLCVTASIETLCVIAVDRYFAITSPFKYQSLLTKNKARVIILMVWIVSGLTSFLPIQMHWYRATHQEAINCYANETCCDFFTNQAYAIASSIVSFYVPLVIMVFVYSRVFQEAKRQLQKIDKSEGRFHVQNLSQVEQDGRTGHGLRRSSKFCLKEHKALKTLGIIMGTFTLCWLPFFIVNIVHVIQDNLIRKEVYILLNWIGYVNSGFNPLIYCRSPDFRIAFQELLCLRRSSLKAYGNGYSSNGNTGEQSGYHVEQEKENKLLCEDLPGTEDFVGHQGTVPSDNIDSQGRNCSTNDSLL
Sequence of 5-hydroxytryptamine receptor 2A (Homo sapiens) (P28223 whole entry, looked up): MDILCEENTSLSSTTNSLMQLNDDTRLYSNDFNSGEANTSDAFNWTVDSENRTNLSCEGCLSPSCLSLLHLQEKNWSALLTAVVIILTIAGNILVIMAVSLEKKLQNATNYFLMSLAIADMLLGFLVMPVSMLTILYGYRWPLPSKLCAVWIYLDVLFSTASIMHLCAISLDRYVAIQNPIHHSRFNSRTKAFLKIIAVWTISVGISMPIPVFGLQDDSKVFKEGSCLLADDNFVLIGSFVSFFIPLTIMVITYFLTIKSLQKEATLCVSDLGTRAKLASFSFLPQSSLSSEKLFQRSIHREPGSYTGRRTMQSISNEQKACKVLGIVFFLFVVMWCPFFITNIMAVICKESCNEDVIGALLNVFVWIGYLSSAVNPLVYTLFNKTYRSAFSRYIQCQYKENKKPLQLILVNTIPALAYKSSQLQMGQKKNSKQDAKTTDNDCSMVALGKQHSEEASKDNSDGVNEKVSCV
Sequence of D(2) dopamine receptor (Homo sapiens) (P14416 whole entry, looked up): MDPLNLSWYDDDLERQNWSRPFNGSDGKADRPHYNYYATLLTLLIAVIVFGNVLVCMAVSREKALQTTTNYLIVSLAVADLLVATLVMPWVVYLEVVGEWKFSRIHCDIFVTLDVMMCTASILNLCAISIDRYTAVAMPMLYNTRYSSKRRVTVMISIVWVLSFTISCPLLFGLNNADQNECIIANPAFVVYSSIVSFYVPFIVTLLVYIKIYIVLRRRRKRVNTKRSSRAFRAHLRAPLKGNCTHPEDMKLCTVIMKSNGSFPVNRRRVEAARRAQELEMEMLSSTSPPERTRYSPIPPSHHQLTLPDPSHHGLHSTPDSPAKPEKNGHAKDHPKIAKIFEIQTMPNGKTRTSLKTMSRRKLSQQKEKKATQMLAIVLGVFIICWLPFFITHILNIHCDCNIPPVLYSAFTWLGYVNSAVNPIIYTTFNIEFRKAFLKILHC
Sequence of Muscarinic acetylcholine receptor M1 (Homo sapiens) (P11229 whole entry, looked up): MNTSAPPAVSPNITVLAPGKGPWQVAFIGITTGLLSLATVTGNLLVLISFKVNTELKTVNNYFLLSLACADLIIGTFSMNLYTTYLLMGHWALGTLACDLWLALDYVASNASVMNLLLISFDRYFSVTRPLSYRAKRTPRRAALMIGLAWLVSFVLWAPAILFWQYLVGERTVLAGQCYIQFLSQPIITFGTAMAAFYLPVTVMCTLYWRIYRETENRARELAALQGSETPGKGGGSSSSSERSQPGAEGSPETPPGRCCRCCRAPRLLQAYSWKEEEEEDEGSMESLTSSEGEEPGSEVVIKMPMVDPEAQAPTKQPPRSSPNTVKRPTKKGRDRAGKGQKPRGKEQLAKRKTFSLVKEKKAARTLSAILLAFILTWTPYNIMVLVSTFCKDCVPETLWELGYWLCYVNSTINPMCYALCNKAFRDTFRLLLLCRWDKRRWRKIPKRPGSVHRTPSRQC
Sequence of KiSS-1 receptor (Homo sapiens) (Q969F8 whole entry, looked up): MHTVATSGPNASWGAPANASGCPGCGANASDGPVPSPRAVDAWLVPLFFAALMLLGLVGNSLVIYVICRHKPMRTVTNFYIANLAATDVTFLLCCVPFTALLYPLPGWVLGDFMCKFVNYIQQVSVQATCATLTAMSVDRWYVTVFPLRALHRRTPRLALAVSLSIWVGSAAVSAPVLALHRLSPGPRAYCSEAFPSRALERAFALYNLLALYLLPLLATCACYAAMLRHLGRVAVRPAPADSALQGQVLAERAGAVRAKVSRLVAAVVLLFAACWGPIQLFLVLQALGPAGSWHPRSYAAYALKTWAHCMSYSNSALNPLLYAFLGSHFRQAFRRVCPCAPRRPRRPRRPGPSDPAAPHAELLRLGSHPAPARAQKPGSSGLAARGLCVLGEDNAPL
Sequence of Gonadotropin-releasing hormone receptor (Homo sapiens) (P30968 whole entry, looked up): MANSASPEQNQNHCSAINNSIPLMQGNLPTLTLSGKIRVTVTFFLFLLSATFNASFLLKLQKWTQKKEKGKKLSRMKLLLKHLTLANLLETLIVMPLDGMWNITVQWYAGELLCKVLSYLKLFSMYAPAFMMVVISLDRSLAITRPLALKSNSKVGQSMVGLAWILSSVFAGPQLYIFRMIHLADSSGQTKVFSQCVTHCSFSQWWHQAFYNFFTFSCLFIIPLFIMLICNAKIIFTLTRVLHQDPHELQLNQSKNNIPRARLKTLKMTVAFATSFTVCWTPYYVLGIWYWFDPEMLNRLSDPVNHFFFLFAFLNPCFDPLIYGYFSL

CCCCCCCCOC(C)=O
inactive: Potency [1] | Potency [2] | Potency [3] | outcome [4] | Potency [5] | Potency [6] | Potency [7] | Potency [8] | Potency [9] | Potency [10] | Potency [11] | Potency [12] | Potency [13] | Potency [14] | Potency [15] | Potency [16] | Potency [17]

O=C(CCCCCCCCc1cccnc1)N1CCC(C=C(c2ccccc2)c2ccccc2)CC1
active: Potency [1] 15.4 µM
inactive: Potency [2] | Potency [3] | outcome [4] | Potency [5] | Potency [6] | Potency [7] | Potency [18] | Potency [10] | Potency [11] | Potency [13] | Potency [19] | Potency [15] | Potency [16] | Potency [17]

CN(C)CCCOc1nn(Cc2ccccc2)c2ccccc12
active: Potency [15] 26.6 µM
inactive: Potency [1] | Potency [2] | Potency [3] | outcome [4] | Potency [5] | Potency [6] | Potency [7] | Potency [18] | Potency [10] | Potency [11] | Potency [12] | Potency [13] | Potency [14] | Potency [16] | Potency [17]

COc1ccc(CCC(=O)c2c(O)cc(O[C@@H]3O[C@H](CO)[C@@H](O)[C@H](O)[C@H]3O[C@@H]3O[C@@H](C)[C@H](O)[C@@H](O)[C@H]3O)cc2O)cc1O
inactive: Potency [1] | Potency [2] | Potency [3] | outcome [4] | Potency [5] | Potency [6] | Potency [7] | Potency [18] | Potency [9] | Potency [10] | Potency [12] | Potency [13] | Potency [14] | Potency [19] | Potency [15] | Potency [16]

Cc1cc(F)ccc1-c1cc(N2CC[C@@H](O)[C@H]2CO)ncc1N(C)C(=O)C(C)(C)c1cc(C(F)(F)F)cc(C(F)(F)F)c1
active: Potency [1] 19 µM | Potency [7] 14.3 µM | Potency [8] 16 µM
inactive: Potency [2] | Potency [3] | outcome [4] | Potency [5] | Potency [6] | Potency [10] | Potency [11] | Potency [12] | Potency [13] | Potency [16] | Potency [17]

CCOC(=O)CS
active: Potency [2] 70.5 µM
inactive: Potency [1] | Potency [3] | outcome [4] | Potency [5] | Potency [6] | Potency [7] | Potency [18] | Potency [10] | Potency [11] | Potency [12] | Potency [13] | Potency [14] | Potency [15] | Potency [16] | Potency [17]

CCCCCCCCCCCCCC[n+]1ccccc1
inactive: Potency [2] | outcome [4] | Potency [5] | Potency [6] | Potency [15] | Potency [16] | Potency [17]
active: Potency [1] 27.3 µM | Potency [3] 34.7 µM | Potency [7] 32.4 µM

CCCCc1ccc(N)cc1
inactive: Potency [1] | Potency [2] | Potency [3] | outcome [4] | Potency [5] | Potency [6] | Potency [7] | Potency [18] | Potency [8] | Potency [11] | Potency [12] | Potency [13] | Potency [14] | Potency [19] | Potency [15] | Potency [16] | Potency [17]

O=C1c2ccccc2C(=O)c2cc(Cl)ccc21
inactive: activity change, negative = cytotoxicity [1] -4.18% [at 8.39 µM] | activity, positive = activation [2] 3.42% [at 8.39 µM] | activity change [3] -1.12% [at 5.22 µM, active compounds read high] | activation [4] -0.408% [at 6.97 µM] | activation [5] -0.0412% [at 5.99 µM] | activation [6] 1.77% [at 5.99 µM] | activity change, negative = cytotoxicity [7] 3.98% [at 5.99 µM] | activity change, negative = cytotoxicity [18] 0.229% [at 5.99 µM] | activation [9] -0.497% [at 5.99 µM] | activity, negative = inhibition [10] 0.237% [at 5.62 µM] | activity, negative = inhibition [12] -8.9% [at 5.58 µM] | activation [13] -0.206% [at 6.97 µM] | activation [14] -1.41% [at 8.39 µM] | activity change, negative = inhibition [19] -1.91% [at 8.39 µM] | activity change, negative = inhibition [15] -7.09% [at 8.39 µM] | activation [16] 1.23% [at 8.39 µM] | activity change, negative = inhibition [17] -1.19% [at 8.38 µM]

C[Si]1(C)N[Si](C)(C)N[Si](C)(C)N1
inactive: Potency [1] | Potency [2] | Potency [3] | outcome [4] | Potency [5] | Potency [6] | Potency [18] | Potency [8] | Potency [9] | Potency [10] | Potency [11] | Potency [12] | Potency [13] | Potency [14] | Potency [19] | Potency [15] | Potency [16] | Potency [17]

CCCC(C)C=O (stereo unspecified)
inactive: Potency [1] | Potency [2] | Potency [3] | outcome [4] | Potency [5] | Potency [6] | Potency [7] | Potency [8] | Potency [9] | Potency [10] | Potency [11] | Potency [12] | Potency [13] | Potency [19] | Potency [15] | Potency [16] | Potency [17]

CC(C)(C)C(=O)CC(=O)C(C)(C)C
inactive: Potency [1] | Potency [2] | Potency [3] | outcome [4] | Potency [5] | Potency [6] | Potency [7] | Potency [18] | Potency [9] | Potency [10] | Potency [13] | Potency [14] | Potency [19] | Potency [15] | Potency [16] | Potency [17]

C1=CCCC1
inactive: Potency [1] | Potency [2] | Potency [3] | outcome [4] | Potency [5] | Potency [6] | Potency [7] | Potency [8] | Potency [9] | Potency [10] | Potency [11] | Potency [12] | Potency [13] | Potency [14] | Potency [15] | Potency [16] | Potency [17]

C=COCCCCO
inactive: Potency [1] | Potency [2] | Potency [3] | outcome [4] | Potency [5] | Potency [6] | Potency [7] | Potency [8] | Potency [9] | Potency [10] | Potency [11] | Potency [14] | Potency [19] | Potency [15] | Potency [20] | Potency [16] | Potency [17]

CCCCCCCCCCCCN1CCOCC1
inactive: Potency [1] | Potency [2] | Potency [3] | outcome [4] | Potency [5] | Potency [6] | Potency [7] | Potency [18] | Potency [9] | Potency [10] | Potency [12] | Potency [13] | Potency [14] | Potency [19] | Potency [15] | Potency [20] | Potency [16] | Potency [17]
